The values below come from PubChem BioAssay (NCATS).

Records with an inconclusive call do not appear. A number with no mark means an inactive call. Active and inactive are the calls of the source. The call rests on the fitted dose curve; in most records, active means well fitted curve in the direction sought with a large enough effect; inconclusive means small, poorly fitted or top-dose-only effect, or another doubt; inactive means no such curve, though single readings can be large; an effect the other way counts as inactive or inconclusive.

The target of assay [1] is Rap guanine nucleotide exchange factor 3 (Homo sapiens) (UniProt O95398). The assay is described as follows: Confirmatory qHTS for agonist of cAMP-regulated guanine nucleotide exchange factor 3 (EPAC1) (AID 1645881;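 further: EPAC1 catalysed release of BODIPY-GDP from Rap1B seen as fluorescence loss; 100% = effect of cAMP agonist control; nearly all actives have a fitted effect of over 75% in size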). (Quantitative high-throughput screening tests each substance at several concentrations.)
Assay [2] concerns the target Rap guanine nucleotide exchange factor 4 (Homo sapiens) (UniProt Q8WZA2). The assay can be described thus: Confirmatory qHTS for agonist of cAMP-regulated guanine nucleotide exchange factor 4 (EPAC2) (AID 1645884).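 Further: nucleotide exchange releases bodipy-GDP from Rap1 and this lowers its fluorescence; nearly all actives have a fitted effect of over 65% in size.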 Further: potency means the concentration at half of the fitted maximal effect. On activation: on the % scale 0 is the no-effect control and ±100 the full control effect.
The target is the same in assay [3]. The assay is described as follows: Confirmatory qHTS for antagonist of cAMP-regulated guanine nucleotide exchange factor 4 (EPAC2) (AID 1645885). Further: nearly all actives have a fitted effect of over 25% in size. Further: potency means the concentration at half of the fitted maximal effect. On activity change, negative = inhibition: on the % scale 0 is the no-effect control and ±100 the full control effect.
Assay [4] concerns the target Rap guanine nucleotide exchange factor 3 (Homo sapiens) (UniProt O95398). The assay is described as follows: Counterscreen qHTS for antagonist of cAMP-regulated guanine nucleotide exchange factor 3 (EPAC1) (AID 1645888).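 Further: fluorescence loss as bound BODIPY-GDP is released from Rap1B; % of control where 0% means no effect.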 A digest of the protocol:
(§1)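 Rap1B–BODIPY-GDP (250 nM) with 50 uM GDP; compounds pin-transferred to 9.74 nM–152 uM final (activator) or from 7.32 nM upwards (inhibitor). Fluorescence Ex/Em 480/540 nm read at 5 and 30 min, then after adding cAMP or buffer, at room temperature.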

The target is the same in assay [5]. The assay can be described thus: Counterscreen qHTS for agonist of cAMP-regulated guanine nucleotide exchange factor 3 (EPAC1) (AID 1645889). Further: % of control where 0% means no effect; nearly all actives have a fitted effect of over 40% in size. The method in brief:
as §1

Chain of Rap guanine nucleotide exchange factor 3 (Homo sapiens) (O95398 whole entry, looked up): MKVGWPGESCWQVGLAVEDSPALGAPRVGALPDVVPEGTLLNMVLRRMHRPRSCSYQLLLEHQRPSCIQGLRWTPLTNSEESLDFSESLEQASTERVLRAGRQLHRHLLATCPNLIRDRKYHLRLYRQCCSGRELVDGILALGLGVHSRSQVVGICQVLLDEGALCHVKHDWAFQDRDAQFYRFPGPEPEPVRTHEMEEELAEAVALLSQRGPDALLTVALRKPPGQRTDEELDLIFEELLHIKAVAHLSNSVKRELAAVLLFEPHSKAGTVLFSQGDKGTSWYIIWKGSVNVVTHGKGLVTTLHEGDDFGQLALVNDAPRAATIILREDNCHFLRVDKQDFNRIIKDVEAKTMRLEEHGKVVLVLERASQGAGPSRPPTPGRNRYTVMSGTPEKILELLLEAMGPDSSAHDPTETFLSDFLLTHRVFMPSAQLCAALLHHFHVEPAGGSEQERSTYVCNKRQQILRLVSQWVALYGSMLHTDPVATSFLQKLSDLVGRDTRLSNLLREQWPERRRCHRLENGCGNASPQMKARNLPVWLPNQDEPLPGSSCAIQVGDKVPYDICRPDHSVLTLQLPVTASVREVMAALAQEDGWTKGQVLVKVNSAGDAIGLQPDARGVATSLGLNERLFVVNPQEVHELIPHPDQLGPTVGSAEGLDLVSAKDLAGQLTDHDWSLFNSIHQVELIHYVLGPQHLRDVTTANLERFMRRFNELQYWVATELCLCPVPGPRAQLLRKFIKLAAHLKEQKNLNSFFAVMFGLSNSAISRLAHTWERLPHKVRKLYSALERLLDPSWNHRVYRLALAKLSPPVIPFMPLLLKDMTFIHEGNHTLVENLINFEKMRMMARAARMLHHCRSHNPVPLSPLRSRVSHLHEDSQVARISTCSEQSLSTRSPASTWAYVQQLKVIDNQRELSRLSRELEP
Chain of Rap guanine nucleotide exchange factor 4 (Homo sapiens) (Q8WZA2 whole entry, looked up): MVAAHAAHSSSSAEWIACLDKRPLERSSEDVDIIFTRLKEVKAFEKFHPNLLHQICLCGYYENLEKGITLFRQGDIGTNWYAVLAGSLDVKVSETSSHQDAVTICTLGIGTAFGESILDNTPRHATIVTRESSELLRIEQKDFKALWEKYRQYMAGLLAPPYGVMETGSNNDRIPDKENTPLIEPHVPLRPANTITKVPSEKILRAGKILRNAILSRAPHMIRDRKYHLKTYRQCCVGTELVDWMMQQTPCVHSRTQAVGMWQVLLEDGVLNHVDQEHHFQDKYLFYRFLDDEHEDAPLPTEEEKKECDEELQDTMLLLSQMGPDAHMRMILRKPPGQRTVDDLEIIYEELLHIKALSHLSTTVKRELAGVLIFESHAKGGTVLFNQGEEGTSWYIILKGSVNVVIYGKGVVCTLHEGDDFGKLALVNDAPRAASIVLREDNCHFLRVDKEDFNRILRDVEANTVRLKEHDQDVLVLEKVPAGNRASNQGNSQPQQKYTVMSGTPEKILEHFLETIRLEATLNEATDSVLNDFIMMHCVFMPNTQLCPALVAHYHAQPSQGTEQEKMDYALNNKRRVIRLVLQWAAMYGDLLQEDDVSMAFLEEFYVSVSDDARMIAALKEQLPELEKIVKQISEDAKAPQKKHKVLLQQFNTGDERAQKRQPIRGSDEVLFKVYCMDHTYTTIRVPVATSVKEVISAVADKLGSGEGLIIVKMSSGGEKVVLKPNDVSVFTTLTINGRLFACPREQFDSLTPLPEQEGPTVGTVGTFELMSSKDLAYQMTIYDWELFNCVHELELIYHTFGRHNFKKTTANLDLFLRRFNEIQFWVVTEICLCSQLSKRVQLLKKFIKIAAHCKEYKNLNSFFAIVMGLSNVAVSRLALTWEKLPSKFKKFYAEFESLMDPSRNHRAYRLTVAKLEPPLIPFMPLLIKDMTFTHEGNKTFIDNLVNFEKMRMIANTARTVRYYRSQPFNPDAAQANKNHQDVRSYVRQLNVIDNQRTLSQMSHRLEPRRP

`Cc1nnc(-c2ccco2)c2cn(-c3cccc(Br)c3)nc12`: the Potency entry in assay [1], in assay [2], in assay [3], in assay [4] and in assay [5] was “inactive” each time.

Turning to `CCCCCC(=O)Nc1cccc(C2=NOC3(C2)C[C@@H](C(N)=O)N(C(=O)CC(c2ccccc2)c2ccccc2)C3)c1` (stereo not given in full), the Potency result in assay [1] and in assay [3] was “inactive” each time. For the same molecule, the activation was 9.87% [at 17.1 µM, percent relative to cAMP agonist control] in assay [2] and 34.5% [at 30.8 µM] in assay [5]. The activity change, negative = inhibition in assay [4] was -21.4% [at 30.8 µM].

Consider `CC1(NC(=O)CCc2nc3sc4c(c3c(=O)[nH]2)CCCC4)CCS(=O)(=O)C1` (stereo not given), for which the Potency entry in assay [1] and in assay [3] was “inactive” in each case. For the same molecule, the activation in assay [2] is 0.392% [at 17.1 µM, percent relative to cAMP agonist control]; in assay [5], 8.58% [at 30.8 µM]. For the same molecule, in assay [4], the activity change, negative = inhibition was -17% [at 30.8 µM].

As for `CCCCC(CC)C(=O)Oc1ccc(O)c(C(C)(C)C)c1` (stereo not given), the Potency result in assay [1] and in assay [3] was “inactive” in each case. Besides, the activation in assay [2] is -3.79% [at 17.1 µM, percent relative to cAMP agonist control]; in assay [5], -16.7% [at 30.8 µM]. Moreover, in assay [4], the activity change, negative = inhibition was 0.29% [at 30.8 µM].

Consider `Cc1ccc(Cl)cc1NS(=O)(=O)c1ccccc1`, for which the Potency entry in assay [1] and in assay [3] was “inactive” each time. Besides, the activation in assay [2] was 2.77% [at 17.1 µM, percent relative to cAMP agonist control]; in assay [5] it was 7.24% [at 30.8 µM]. Moreover, the activity change, negative = inhibition in assay [4] is 0.85% [at 30.8 µM].

As for `CCOc1cc(-c2c(C#N)c(N)nc3c2CCCC3C)ccc1O` (stereo not given), the Potency entry in assay [1], in assay [3], in assay [4] and in assay [5] was “inactive” throughout. Besides, in assay [2], the Potency is 0.398 µM (active).

Regarding `CCOC(=O)Cc1csc(NC(=O)COc2ccc3ccccc3c2)n1`, the Potency result in assay [1] and in assay [3] was “inactive” each time. Further, the activation in assay [2] is 9.25% [at 17.1 µM, percent relative to cAMP agonist control]; in assay [5] it was 21.1% [at 30.8 µM]. In assay [4], the activity change, negative = inhibition is 5.57% [at 30.8 µM].

As to `COc1ccc(-c2nc3ccccc3n2CCC(C)C)cc1OC`, the Potency result in assay [1], in assay [2], in assay [3], in assay [4] and in assay [5] was “inactive” each time.

On to `COc1cc(/C=C2/SC(=S)N(c3c(C)n(C)n(-c4ccccc4)c3=O)C2=O)ccc1O`, for which the Potency entry in assay [1] and in assay [3] was “inactive” in each case. Further, the activation is 9.4% [at 17.1 µM, percent relative to cAMP agonist control] in assay [2] and 11.7% [at 30.8 µM] in assay [5]. Moreover, in assay [4], the activity change, negative = inhibition was -24.4% [at 30.8 µM].

With `Cc1ccc(-c2nc3ccc(C)cn3c2Cc2ccccc2C(F)(F)F)cc1`, the Potency result in assay [1], in assay [2], in assay [3], in assay [4] and in assay [5] was “inactive” each time.

As for `O=C1NC(=O)/C(=C/c2ccc(-c3cc(C(=O)O)ccc3Cl)o2)S1`, the Potency entry in assay [1] and in assay [3] was “inactive” throughout. The activation in assay [2] was 7.65% [at 17.1 µM, percent relative to cAMP agonist control]; in assay [5], 8.4% [at 30.8 µM]. For the same molecule, in assay [4], the activity change, negative = inhibition was 4.91% [at 30.8 µM].

Take `CCC(=O)N(CCC1(c2ccccc2OC)CCOC(C(C)C)C1)Cc1ccco1` (stereo not given): the Potency result in assay [1] and in assay [3] was “inactive” each time. Moreover, the activation in assay [2] was -0.808% [at 17.1 µM, percent relative to cAMP agonist control]; in assay [5] it was 10.9% [at 30.8 µM]. In addition, the activity change, negative = inhibition in assay [4] was -14.7% [at 30.8 µM].

For the molecule `CCOC(=O)C1=C(C)N=c2sc(=Cc3cc(Cl)c(OCC(=O)O)c(Cl)c3)c(=O)n2C1c1cccc(OC)c1` (stereo not given), the Potency result in assay [1], in assay [2], in assay [3], in assay [4] and in assay [5] was “inactive” throughout.

Regarding `CCOC(=O)C1=C(C)OC(N)=C(C#N)C1c1cc2c(cc1Br)OCO2` (stereo not given), the Potency entry in assay [1] and in assay [3] was “inactive” each time. The activation in assay [2] is -5.39% [at 17.1 µM, percent relative to cAMP agonist control]; in assay [5] it was 11% [at 30.8 µM]. Also, the activity change, negative = inhibition in assay [4] is -23.2% [at 30.8 µM].

In the case of `CC(C)(C)NC(=O)COC(=O)c1c2c(nc3ccccc13)CCC2`, the Potency entry in assay [1] and in assay [3] was “inactive” each time. In addition, the activation in assay [2] is 2.28% [at 17.1 µM, percent relative to cAMP agonist control]; in assay [5], 16.3% [at 30.8 µM]. Also, the activity change, negative = inhibition in assay [4] is -10.2% [at 30.8 µM].

On to `CCc1ccc(C=C2SC(=S)N(CCCC(=O)Nc3ccc(C(=O)O)cc3)C2=O)cc1`, for which the Potency entry in assay [1], in assay [2], in assay [3], in assay [4] and in assay [5] was “inactive” throughout.

Take `CC(=O)c1c(C)[nH]c(C(=O)OCC(=O)c2ccc3c(c2)NC(=O)CO3)c1C`: the Potency result in assay [1], in assay [2], in assay [3], in assay [4] and in assay [5] was “inactive” each time.

On to `CC1=Nc2ccccc2N=C(NC(=O)/C=C/C(=O)O)C1c1ccccc1` (stereo not given), for which the Potency result in assay [1], in assay [2], in assay [4] and in assay [5] was “inactive” in each case. Also, the Potency in assay [3] was 0.0675 µM (active).

Consider `Cc1cc(C)c(C)c(S(=O)(=O)N2CCCCC2C(=O)O)c1C` (stereo not given), for which the Potency result in assay [1] and in assay [3] was “inactive” each time. Besides, the activation in assay [2] is 4.7% [at 17.1 µM, percent relative to cAMP agonist control]; in assay [5] it was -1.83% [at 30.8 µM]. The activity change, negative = inhibition in assay [4] was 8.45% [at 30.8 µM].

In the case of `CC1(Cc2cc(Cl)ccc2C(F)(F)F)C(=O)Nc2cc(F)ccc21` (stereo not given), the Potency entry in assay [1] and in assay [3] was “inactive” throughout. Also, the activation in assay [2] was 5.2% [at 17.1 µM, percent relative to cAMP agonist control]; in assay [5] it was 12.6% [at 30.8 µM]. The activity change, negative = inhibition in assay [4] was -15.8% [at 30.8 µM].

In the case of `CCN(CC)C(=O)c1ccc2c(c1)N(Cc1ccc(C(F)(F)F)cc1)C(=O)c1ccccc1S2`, the Potency result in assay [1], in assay [2], in assay [4] and in assay [5] was “inactive” each time. Moreover, the outcome in assay [3] was “inactive [at 12.7 µM]”.
